The text below walks through data of PubChem BioAssay (NCATS).

SMILES strings stand for the structures. Results filed as inconclusive are left out. Active and inactive are the calls of the source. The call rests on the fitted dose curve; in most records, active means well fitted cell-killing curve with a large enough effect; inconclusive means small, poorly fitted or top-dose-only effect, or effect the other way; inactive means no such curve, though single readings can be large or run the other way.

A short description of experiment [1]: Quantitative High-Throughput drug screen in 47 multiple myeloma cell lines against the NCATS MIPE library collection: PE2_PLB cell viability assay (AID 1919869). Further: nearly all actives have a fitted effect of over 35% in size. To be noted: PE2_PLB myeloma cells viability, ATP luminescence, 48 h; series mostly up to 45.8 µM. The method in brief: (§1)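 MIPE 4.0 approved/investigational drugs; 500 cells/well; 48 h 37 °C humidified 5% CO2; CTG luminescence readout; DMSO = 100%, media = 0% viability.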

Experiment [2] in a line: Quantitative High-Throughput drug screen in 47 multiple myeloma cell lines against the NCATS MIPE library collection: PCM6_Riken cell viability assay (AID 1919870). Further: nearly all actives have a fitted effect of over 30% in size. To be noted: CellTiter-Glo ATP, 48 h; series mostly up to 45.8 µM. Put shortly:
as §1

Experiment [3] in a line: Quantitative High-Throughput drug screen in 47 multiple myeloma cell lines against the NCATS MIPE library collection: RPMI8226_ATCC cell viability assay (AID 1919871). Further: nearly all actives have a fitted effect of over 30% in size. Conditions: RPMI8226 myeloma viability, CellTiter-Glo ATP luminescence, 48 h; series mostly up to 45.8 µM. Put shortly:
as §1
On the technique in general: ATP-based viability assays read luminescence as a measure of living cells.

Experiment [4] in a line: Quantitative High-Throughput drug screen in 47 multiple myeloma cell lines against the NCATS MIPE library collection: OPM2_DSMZ cell viability assay (AID 1919872). Further: nearly all actives have a fitted effect of over 30% in size. To be noted: OPM2 myeloma viability, CellTiter-Glo ATP luminescence, 48 h; series mostly up to 45.8 µM. The method in brief: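 CellTiter-Glo ATP luminescence gave viability after 48 h compound treatment at 37C of 500 multiple myeloma cells per well. Normalisation used DMSO-only wells as 100% and media-only wells as 0% viability; primary qHTS of approved and investigational drugs.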

Experiment [5] can be described thus: Quantitative High-Throughput drug screen in 47 multiple myeloma cell lines against the NCATS MIPE library collection: KMS28BM_JCRB cell viability assay (AID 1919874). Further: nearly all actives have a fitted effect of over 35% in size. To be noted: CellTiter-Glo ATP, 48 h; series mostly up to 45.8 µM. Put shortly: as §1
Experiment [6] can be described thus: Quantitative High-Throughput drug screen in 47 multiple myeloma cell lines against the NCATS MIPE library collection: KMS11_JCRBsus cell viability assay (AID 1919873). Further: nearly all actives have a fitted effect of over 50% in size. To be noted: KMS11 myeloma viability, CellTiter-Glo ATP luminescence, 48 h; series mostly up to 45.8 µM. Put shortly: as §1
Potency means the concentration at half of the fitted maximal effect.

As to `C#CCN(C)CC1=Cc2ccccc2Oc2ccccc21`, the Potency entry in experiment [1], in experiment [2], in experiment [3], in experiment [4] and in experiment [5] was “inactive” in each case.
For the compound `C[C@@H]1C[C@H]2[C@@H]3CCC4=CC(=O)C=C[C@]4(C)[C@@]3(F)[C@@H](O)C[C@]2(C)[C@@]1(O)C(=O)CO`, the Potency entry in experiment [1], in experiment [2] and in experiment [4] was “inactive” each time. For the same compound, the Potency in experiment [3] is 0.0166 µM (active); in experiment [6], 0.0132 µM (active).
As for `COc1ccc(C=CC(=O)Nc2ccccc2C(=O)O)cc1OC`, the Potency in experiment [1] was 14.8 µM (active). For the same compound, the Potency result in experiment [2], in experiment [3] and in experiment [4] was “inactive” each time.
In the case of `CNC(=O)[C@H](Cc1ccccc1)NC(=O)[C@H](CC(C)C)[C@H](CSc1cccs1)C(=O)NO`, the Potency is 16.6 µM (active) in experiment [1], 13.2 µM (active) in experiment [2] and 18.7 µM (active) in experiment [4].
As for `O[C@@H](COc1cccc2ncccc12)CN1CCN(C2c3ccccc3[C@@H]3[C@H](c4ccccc42)C3(F)F)CC1` (stereo partly specified), the Potency is 16.6 µM (active) in experiment [1], 10.5 µM (active) in experiment [2], 20.9 µM (active) in experiment [3] and 4.18 µM (active) in experiment [6]. For the same compound, the Potency result in experiment [4] was “inactive”.
As to `COc1cc2ncn(-c3cc(OCc4ccccc4S(C)(=O)=O)c(C#N)s3)c2cc1OC`, in experiment [1], the Potency was 1.05 µM (active). The Potency result in experiment [2], in experiment [3] and in experiment [4] was “inactive” each time.
As to `CCn1c(-c2nonc2N)nc2cncc(CNC3CCNCC3)c21`, the Potency is 5.9 µM (active) in experiment [1] and 4.18 µM (active) in experiment [2].
Regarding `O=C(O)c1ccc(O)c2ncc(N3CCOCC3)cc12`, in experiment [1], the Potency was 16.6 µM (active). The Potency result in experiment [4] is “inactive”.
In the case of `CC(=O)OCC(=O)[C@@]1(O)CC[C@H]2[C@@H]3CCC4=CC(=O)C=C[C@]4(C)[C@@H]3[C@@H](O)C[C@@]21C`, the Potency result in experiment [1] and in experiment [4] was “inactive” in each case. The Potency in experiment [6] was 0.235 µM (active).
Take `CN(C)CCCNC(=O)c1ccc(-c2cc(O)c3ncccc3c2)cc1`: the Potency result in experiment [2] was “inactive”. For the same compound, the Potency is 18.7 µM (active) in experiment [3] and 23.5 µM (active) in experiment [6].
In the case of `CNC1[C@H](O)C(O[C@@H]2C(O)C(O[C@H]3O[C@H]([C@@H](C)NC)CC[C@H]3N)[C@@H](N)C[C@H]2N)OC[C@]1(C)O` (stereo partly specified), the Potency result in experiment [2], in experiment [3], in experiment [4] and in experiment [5] was “inactive” each time.
Regarding `CC(NCCc1ccc(O)cc1)C(O)c1ccc(O)cc1` (stereo unspecified), the Potency result in experiment [2], in experiment [3], in experiment [4], in experiment [6] and in experiment [5] was “inactive” throughout.
As for `CCOC(=O)c1c(CSc2ccccc2)n(C)c2cc(Br)c(O)c(CN(C)C)c12`, the Potency is 16.6 µM (active) in experiment [2], 11.8 µM (active) in experiment [3], 18.7 µM (active) in experiment [6] and 14.8 µM (active) in experiment [5].
Take `CCNC(=O)[C@H]1O[C@@H](n2cnc3c(N)nc(NCCc4ccc(CCC(=O)O)cc4)nc32)[C@H](O)[C@H]1O`: the Potency in experiment [1] is 0.0469 µM (active). Further, the Potency entry in experiment [3] and in experiment [6] was “inactive” in each case.
In the case of `CN(C)c1nc(Cc2ccc(NC(=O)c3ccc(C(F)(F)F)cc3)cc2)nc(N(C)C)c1CC(=O)O`, the Potency result in experiment [1], in experiment [6] and in experiment [5] was “inactive” throughout. Further, the Potency in experiment [3] is 6.62 µM (active).
For the compound `CC1(COc2ccc3c(c2)ncn3-c2ccc3cccc(N4CCC(N)CC4)c3n2)COC1`, the Potency in experiment [1] was 0.0148 µM (active); in experiment [3], 20.9 µM (active); in experiment [4] it was 0.743 µM (active); in experiment [5], 0.372 µM (active).
For `COc1ccc(CCC(=O)Nc2nc3ccc(Cl)cc3s2)cc1OC`, the Potency was 23.5 µM (active) in experiment [1] and 11.8 µM (active) in experiment [6]. Also, in experiment [4], the Potency result is “inactive”.
`Oc1ccc(C=Cc2cc(O)cc(O)c2)cc1`: the Potency entry in experiment [2], in experiment [4] and in experiment [5] was “inactive” each time. Also, the Potency in experiment [3] was 18.7 µM (active); in experiment [6], 16.6 µM (active).
Turning to `C[C@@]1(c2cc(-c3cncnc3)c(F)cc2F)CCSC(N)=N1`, the Potency in experiment [2] was 2.96 µM (active). In addition, the Potency entry in experiment [3] is “inactive”.
For the compound `Cc1csc(-c2nnc(Nc3ccc(Oc4ncccc4-c4ccnc(N)n4)cc3)c3ccccc23)c1`, the Potency in experiment [2] is 20.9 µM (active).
As for `c1ccc(-c2oc3ncnc(NC[C@@H]4CCCO4)c3c2-c2ccccc2)cc1`, the Potency in experiment [1] is 16.6 µM (active); in experiment [3], 23.5 µM (active); in experiment [6] it was 16.6 µM (active).
Take `CCN1CCC(n2cc(CNc3cc(Cl)c4ncc(C#N)c(Nc5ccc(F)c(Cl)c5)c4c3)nn2)CC1`: the Potency in experiment [2] was 20.9 µM (active); in experiment [3] it was 16.6 µM (active); in experiment [6] it was 20.9 µM (active); in experiment [5], 20.9 µM (active).
As for `CC1(C)CC(=O)c2c(C(F)(F)F)nn(-c3ccc(C(N)=O)c(NC4CCC(O)CC4)c3)c2C1` (stereo unspecified), the figures for the Potency in experiment [1], in experiment [4] and in experiment [6] were 0.118 µM (active), 0.166 µM (active) and 0.0118 µM (active), respectively.
For the compound `O=C(O)C1=NC(C(=O)O)CC(C=CN2c3cc(O)c(OC4OC(CO)C(O)C(O)C4O)cc3CC2C(=O)O)=C1` (stereo unspecified), the Potency result in experiment [1], in experiment [3] and in experiment [6] was “inactive” throughout.
With `CN[C@@H](C)[C@H]1[C@H](O)C[C@@]2(C)[C@@H]3CC[C@H]4C(C)(C)[C@@H](NC)CC[C@@]45C[C@@]35CC[C@]12C`, the Potency entry in experiment [1], in experiment [3], in experiment [4] and in experiment [5] was “inactive” each time.
As for `CC(C)c1c(C(=O)Nc2ccccc2)c(-c2ccccc2)c(-c2ccc(F)cc2)n1CC[C@H](O)C[C@@H](O)CC(=O)O`, the Potency was 11.8 µM (active) in experiment [1], 10.5 µM (active) in experiment [3] and 10.5 µM (active) in experiment [6].
